HepG2 tox – counter-screen for TGF-b inhibitors: cytotoxicity in HepG2 cells | HepG2 CAGA-GFP viability, ATP luminescence, 18 h | Potency, µM (top dose mostly 46.1 µM), actives largely listed as cytotoxic | actives 0.76% (n = 410,000) | AID 588856
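CellTiter-Glo luminescence gave cytotoxicity after 18 hours at 37 degrees C. The cells were HepG2 CAGA-GFP in 1% FBS DMEM, stimulated with 500 pg/mL TGF-beta after compound addition. %Activity was normalised to no-cell wells (complete cell-killing) and DMSO (no toxicity), and curves were fitted and classified.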
ATXN2 expr inh – ATXN2 expression inhibition; HEK-293 ATXN2-luciferase reporter, luminescence, 24 h; Potency, µM (titrated, usually from 57 µM), actives largely listed as inhibitors; actives 0.72% (n = 360,000); further: nearly all actives have a fitted effect of over 55% in size
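ATXN2-luciferase reporter cells (luciferase flanked by upstream and downstream ATXN2 gene portions) were treated 24 h at 37 °C with compounds at up to 57 uM. SteadyGlo luminescence gave expression; GF-AFC fluorescence gave viability.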
S2 tox – viability counter-screen for ATXN expression inhibitors; actives 0.49% (n = 400,000); S2 cells (HEK-293 line with an ATXN2-luciferase reporter) viability, CellTiter-Fluor protease fluorescence, 24 h; Potency, µM (series often up to 56.7 µM), hits mostly cytotoxic; further: nearly all actives have a fitted effect of over 40% in size
IL-1B inflam inh – blocks inflammasome-driven IL-1 beta release; actives 4.7% (n = 360,000); THP-1 LPS/ATP IL-1B secretion, AlphaLISA, 16 h; hits give low values; activity change, % at 57.5 µM; in the data active means activity change below about -50%; inconclusive means mostly about -30% to -49%
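THP-1 cells pretreated 1 hr with compounds (up to 57.5 uM final), then stimulated with LPS (250 ng/mL final) plus ATP (1.25 mM final); secreted IL-1B measured by AlphaLISA after 16 hr, decreased signal indicating inhibition.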
TGFb inhibitor – inhibitors of TGF-b signaling | HepG2 CAGA-GFP TGF-b/SMAD3 reporter, GFP fluorescence, 18 h; TGF-beta stimulated, 500 pg/mL final | Potency, µM (doses to about 46.1 µM), most hits filed as inhibitors | actives 1.2% (n = 410,000); further: nearly all actives have a fitted effect of over 65% in size
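Using HEPG2 CAGA-GFP reporter cells at 1000 cells/well, we pinned test compounds, stimulated with recombinant TGF-beta (500 pg/mL final) and measured total well GFP after 18 h.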
Large screens that a line does not name were inactive. Shown are actives, neighbours in structure and some others; about 5.7% of the full set was active somewhere. Unless noted, the call rests on the fitted dose curve; in most records, active means well fitted curve in the direction sought with a large enough effect; inconclusive means small, poorly fitted or top-dose-only effect, or another doubt; inactive means no such curve, though single readings can be large; an effect the other way counts as inactive or inconclusive.

CC(=O)OCC(NC(=O)C(CCCCNC(=O)OCc1ccccc1)NC(=O)OC(C)(C)C)C1OC(n2cc(F)c(=O)[nH]c2=O)C(OC(C)=O)C1OC(C)=O (stereo unspecified)	none (no result: ATXN2 expr inh, S2 tox, IL-1B inflam inh)
CCN1CCCC1CN(Cc1cc2ccc(C)cc2[nH]c1=O)C(=S)Nc1cccc(OC)c1 (stereo unspecified)	IL-1B inflam inh -77
COc1ccc(Nc2nc(C)c(-c3ccccc3)s2)cc1	none
Cc1cc(/C=C(/C#N)c2nc3ccccc3[nH]2)c(C)n1-c1cccc([N+](=O)[O-])c1	IL-1B inflam inh -61.9
Cc1ccc(C)c(NC(=O)c2ccccc2NS(=O)(=O)c2cc([N+](=O)[O-])ccc2C)c1	ATXN2 expr inh inconclusive, IL-1B inflam inh inconclusive, TGFb inhibitor 2.5µM
CCC(C)Sc1cccc(-c2nc3ccc(Cl)cn3c2NCc2ccccc2)c1 (stereo unspecified)	IL-1B inflam inh -54, TGFb inhibitor inconclusive
CCOC(=O)c1ccc(N2C(=O)c3n[nH]c(-c4ccco4)c3C2c2ccc(OCC)cc2)cc1 (stereo unspecified)	TGFb inhibitor 7.08µM (no result: ATXN2 expr inh, S2 tox, IL-1B inflam inh)
CC(C)(C)C1CCC(CC2=C(O)c3ccccc3C(=O)C2=O)CC1 (stereo unspecified)	ATXN2 expr inh inconclusive (no result: HepG2 tox, IL-1B inflam inh, TGFb inhibitor)
COc1ccccc1C(=O)/C=C/c1ccc(N2CCCCC2)c([N+](=O)[O-])c1	ATXN2 expr inh inconclusive, IL-1B inflam inh -109.2, TGFb inhibitor inconclusive (no result: S2 tox)
O=C(CSc1cn(CC(=O)N2CCCC2)c2ccccc12)Nc1cc(C(F)(F)F)ccc1Cl	TGFb inhibitor inconclusive (no result: ATXN2 expr inh, S2 tox, IL-1B inflam inh)
Cc1ccc(/C=C2\SC(=S)N(CCCC(=O)Nc3ccccn3)C2=O)cc1	ATXN2 expr inh 3.2µM
CCc1c(C)c2ccc(O)c(CN3CCN(c4ccccc4)CC3)c2oc1=O	none (no result: ATXN2 expr inh, S2 tox, IL-1B inflam inh, TGFb inhibitor)
COc1ccc(OC)c(NC(=O)N2CCN(S(=O)(=O)c3ccc4c(ccn4C)c3)CC2)c1	none (no result: IL-1B inflam inh)
CCC(=O)Nc1cccc(-c2ccc(N3CCC(C)CC3)nn2)c1	IL-1B inflam inh inconclusive (no result: ATXN2 expr inh)
COc1ccc2nc(C)cc(Nc3ccc(N4CCOCC4)cc3)c2c1	ATXN2 expr inh inconclusive, S2 tox inconclusive, TGFb inhibitor inconclusive (no result: IL-1B inflam inh)
COC(=O)C(NS(N)(=O)=O)C(C)C (stereo unspecified)	none (no result: ATXN2 expr inh, S2 tox, IL-1B inflam inh)
O=C(Nc1cccc(-c2ccc(N3CCCCC3)nn2)c1)C(F)(F)F	HepG2 tox 8.9µM, S2 tox inconclusive (no result: ATXN2 expr inh)
Cc1c(Cl)cccc1NC(=O)N1CCCN(c2nc(-c3ccccc3)ns2)CC1	ATXN2 expr inh inconclusive, IL-1B inflam inh -60.5
CCCN1C(=O)C2(c3ccccc31)c1c(oc3ccc(C)cc3c1=O)C(=O)N2CCOC (stereo unspecified)	none (no result: IL-1B inflam inh)
COc1c(Br)cc(Br)cc1/C=C1/C(=O)N=C(N)N1C	IL-1B inflam inh -54
Cc1ncsc1CCOC(=O)c1ccc(N2CCOCC2)c([N+](=O)[O-])c1	none
O=C(Nc1cc(Cl)ccc1Cl)c1cc(S(=O)(=O)N2CCCc3ccccc32)ccc1F	none (no result: IL-1B inflam inh)
COc1ccccc1CNCc1cc(OC)c(OC)cc1OC	none
COc1cccc(CN2C(=O)NC(C)(C3CCN(Cc4cccc(O)c4)CC3)C2=O)c1OC (stereo unspecified)	none (no result: HepG2 tox, ATXN2 expr inh, IL-1B inflam inh, TGFb inhibitor)
O=c1[nH]c(-c2ccc(Cl)cc2)cs1	IL-1B inflam inh -55
Cc1cc(C)cc(NC(=O)c2ccc([N+](=O)[O-])o2)c1	HepG2 tox 13µM, ATXN2 expr inh inconclusive, S2 tox inconclusive, IL-1B inflam inh -96, TGFb inhibitor 11µM
COC(=O)C1CCN(Cc2ccc3c(c2)CN(C(=O)c2ccc(-n4cnnn4)cc2)CCO3)CC1	none (no result: HepG2 tox, ATXN2 expr inh, IL-1B inflam inh, TGFb inhibitor)
COc1cccc(/C=N/NC(=O)C(=O)Nc2ccccc2OC(F)(F)C(F)F)c1O	ATXN2 expr inh 10µM, S2 tox inconclusive
COc1ccc(OCc2ccc(-c3nc(C#N)c(NCc4ccccc4)o3)o2)cc1	TGFb inhibitor inconclusive (no result: IL-1B inflam inh)
CCCCOc1ccc(C(=O)N/C(=C\c2cccc([N+](=O)[O-])c2)C(=O)OCCC)cc1	none
CCc1nc2cc(C(=O)N3CCC[C@H]3CO)cc(NC(=O)c3ccccc3OC)c2n1C	none (no result: HepG2 tox, ATXN2 expr inh, IL-1B inflam inh, TGFb inhibitor)
COc1cccc(CNCc2ccccn2)c1OC	none
Cc1ccccc1C(=O)Nc1ccc(C(=O)OCc2cc(=O)n3c4c(sc3n2)CCCC4)cc1	HepG2 tox 8.9µM, TGFb inhibitor 11µM (no result: ATXN2 expr inh, S2 tox, IL-1B inflam inh)

Compound activity (PubChem BioAssay)
